# Compound activity (PubChem BioAssay)
# GLP-1R agonist = GLP-1 receptor (human) agonism. HEK293 GLP-1R CRE-luciferase, luminescence, 4-6 h; cells express a hypersensitive GLP-1R form. actives 0.007% (n = 380,000). Potency, µM (titrated, usually from 45.6 µM), for the others: at the highest dose activation, usual class: activators. AID 624172; also: % of control where 0% means no effect
# Target sequence (P43220 whole entry, looked up): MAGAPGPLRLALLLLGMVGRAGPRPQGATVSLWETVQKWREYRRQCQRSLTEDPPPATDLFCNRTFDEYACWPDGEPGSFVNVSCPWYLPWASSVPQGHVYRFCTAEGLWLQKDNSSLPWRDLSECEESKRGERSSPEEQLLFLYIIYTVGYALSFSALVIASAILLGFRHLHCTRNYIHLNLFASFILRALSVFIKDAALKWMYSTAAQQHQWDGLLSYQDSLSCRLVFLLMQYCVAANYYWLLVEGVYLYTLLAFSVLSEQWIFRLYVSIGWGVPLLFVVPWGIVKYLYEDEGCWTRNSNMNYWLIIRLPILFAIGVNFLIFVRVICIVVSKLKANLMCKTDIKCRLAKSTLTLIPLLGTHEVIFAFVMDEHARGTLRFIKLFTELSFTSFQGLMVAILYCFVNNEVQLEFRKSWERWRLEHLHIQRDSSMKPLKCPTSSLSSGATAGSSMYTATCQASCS
# BRCA1 expr act = increases BRCA1 expression | MCF7-BRCA1-FFLuc reporter, luminescence, 48 h; response scale: scaled: vehicle 0%, 10 µM genistein 100% | actives 1.1% (n = 380,000) | Potency, µM (doses to about 46.1 µM), for inactives: at the top dose activation, usual class: activators | AID 624202; also: nearly all actives have a fitted effect of over 80% in size
#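 Luminescence from a BRCA1-driven firefly luciferase in MCF7 cells was read after 48 h compound exposure at 37 C. Data normalized against DMSO and a 10microM genistein activation control, then curve-fitted across the titration.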
# GLP-1R inv ag = acts as inverse agonist at human GLP-1 receptor | P43220 | HEK293 GLP-1R CRE-luciferase, luminescence, 24 h; GLP-1R form is constitutively active | Potency, µM (series often up to 38.3 µM), inactives show at the highest dose activity change, negative = inhibition, actives largely listed as inhibitors | actives 1.6% (n = 410,000) | AID 624417; also: % is scaled to controls: 0 for no effect and ±100 for the full control effect; nearly all actives have a fitted effect of over 55% in size
#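 HEK293 cells stably co-expressing a cAMP-responsive luciferase reporter and constitutively active GLP-1R were seeded, incubated 12 h, then exposed to compounds for 24 h at 37 C. Luminescence was read 12 min after detection reagent; inverse agonists lower signal.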
# GLP1R cytotox = cytotoxicity in counter-screen for GLP-1R inverse agonists; HEK293 cAMP-luciferase reporter cells, luminescence, 24 h; Potency, µM (top dose mostly 38.3 µM), for the others: at the highest dose activity change, negative = inhibition, hits mostly inhibitors; actives 0.13% (n = 410,000); AID 624418;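 also: loss of luciferase light is scored as toxicity; % is scaled to controls: 0 for no effect and ±100 for the full control effect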
#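 Here, cytotoxicity is scored as loss of luminescence. The MLSMR collection was tested on cells seeded in medium containing 10% Nu serum, with a 24 hr compound exposure preceded by 12 hours of culture.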
# An asterisk follows results filed as active; ? = inconclusive; . = no result given; [ ] = dose if it differs, or a comment. Hits are enriched below; roughly 2.6% of the tested compounds scored in any of these assays. Calls follow the shape of the dose curve; as a rule, active = well fitted curve in the direction sought with a large enough effect; inconclusive = small, poorly fitted or top-dose-only effect, or another doubt; inactive = no such curve, though single readings can be large; an effect the other way counts as inactive or inconclusive. Potency is read from the fitted curve at half-maximal effect.
SMILES,GLP-1R agonist,BRCA1 expr act,GLP-1R inv ag,GLP1R cytotox
O=C(CSc1nnc(-c2ccc(Br)cc2)n1C1CCCCC1)N1CCCC1,-3%,8%,1%,-10%
O/N=C/c1ccc(OCc2ccccc2F)c(Cl)c1,4%,2.8µM*,?,8%
COc1ccc(Cl)cc1NC(=O)CCn1nc(C)cc1C,.,.,4%,2%
CC(=O)OC1CCC2(C)C(=CCC3C2CCC2(C)C(C(C)=O)CCC32)C1 (centres undefined),6%,.,.,.
CC(C)CN(C)c1ccc(/C=C2\C=Cc3ccccc32)cc1,.,17%,.,.
CCOC(=O)c1c2c(n(Cc3ccccc3)c1C)C(=O)C(=O)c1ccccc1-2,-22%,-97%,?,5µM*
O=C1c2ccsc2SCCN1Cc1c(Cl)cccc1Cl,-24%,0%,2.5µM*,-11%
Cc1cc(Nc2cccc(Cl)c2)nc2ccc(NC(=O)Cc3ccc(Cl)cc3)cc12,-6%,-69%,5.6µM*,-24%
Cc1ccc(-n2ncc3c(NCCCOC(C)C)ncnc32)c(C)c1,1%,-6%,2.5µM*,13%
Cc1ccc(Cn2c(C(=O)Nc3ccc(Cl)cc3)cc3sccc32)cc1,-3%,-12%,?,1%
COc1ccccc1NC(=O)c1cc2cc(Br)ccc2cc1O,-4%,-51%,6.3µM*,17%
O=C(CSc1cn(CCNC(=O)c2cccc(C(F)(F)F)c2)c2ccccc12)Nc1ccc2c(c1)OCCO2,-1%,-24%,?,?
O=S(=O)(c1ccc(Cl)c(Cl)c1)c1snnc1-c1ccccc1,-5%,-91%,7.1µM*,?
COC(=O)c1cc2c([nH]c1=O)CC(c1ccccc1)CC2=O (centres undefined),.,-4%,.,.
Cc1cccc(C(=O)NC(=O)Nc2c(C)cc(C)nc2C)c1,6%,4µM*,35%,0%
Cc1ccccc1NC(=S)NC(=O)C1CCCCC1,1%,25%,8.9µM*,?
Cc1cccc(C)c1OCCn1nnc2ccccc21,2%,11%,?,1%
COc1ccc(C(=O)OCC(=O)c2ccc[nH]2)c(OC)c1,21%,8.9µM*,1%,-1%
C=CCN1C(=O)C(CC(=O)Nc2ccc(OCCC)cc2)N(CCCN2CCN(Cc3ccccc3)CC2)C1=S (centres undefined),0%,-93%,2.5µM*,?
Cc1cc(C(=O)NCc2cccs2)c(C)o1,-8%,4%,17%,-8%
COc1ccccc1C(=O)NCCC(=O)NC1CCC(C)CC1 (centres undefined),13%,8.9µM*,-2%,-12%
CN(C)c1ccc(/C=C(\C#N)c2ccccc2)cc1,6%,2.8µM*,?,?
COc1ccc(OC)c(NC(=O)CN(c2ccc(C)cc2)S(=O)(=O)c2c(C)noc2C)c1,4%,-21%,10µM*,-23%
CC(=O)c1sc(NC(=O)c2c(F)cccc2F)nc1-c1ccccc1,15%,23%,-3%,2%
Cc1nc(-c2cc(-c3nc(-c4ccc(C(F)(F)F)cc4)no3)no2)cs1,-5%,-2%,10%,9%
SMILES,GLP-1R agonist,BRCA1 expr act,GLP-1R inv ag,GLP1R cytotox
OC(COCC(F)(F)C(F)(F)C(F)(F)C(F)F)Cn1c2ccc(Cl)cc2c2cc(Cl)ccc21 (centres undefined),-5%,-100%,1.8µM*,?
COc1ccc(-c2cn3nc(N4CCC(C(=O)Nc5cccc(OC)c5)CC4)sc3n2)cc1,.,.,11%,2%
Cc1ccccc1CN1CCN(S(=O)(=O)c2ccc(Cl)s2)CC1,1%,-30%,10µM*,-10%
CC[N+](C)(C(=O)O)/C(=C\c1ccccc1)c1ccnc2ccccc12 (centres undefined),.,1%,.,.
Cc1nc(-c2ccccn2)nc(SCC(=O)c2ccc(F)cc2)c1Cl,6%,0%,?,?
Cc1ccc2c(c1)COc1c3ccc(C(=O)N4CCCCC4)cc3nn1-2,14%,4.5µM*,21%,11%
O=[N+]([O-])c1cc(/C=N/N2CCN(c3ccccc3)CC2)ccc1Cl,-9%,21%,15%,13%
CC1CC(C)CN(c2oc(Cc3ccccc3)nc2C#N)C1 (centres undefined),13%,-5%,11µM*,106%
Cc1cc(C)c(OCCOCCN2CCCC2)c(C)c1,13%,-25%,?,-3%
CN(C)c1ccc(C=NN2CCCCCC2)cc1,19%,7.9µM*,18%,-3%
O=C(Nc1cccnc1)c1cccc(S(=O)(=O)N2CCc3ccccc32)c1,10%,-55%,?,-2%
O=C(Nc1nc(-c2ccc(Cl)cc2Cl)cs1)c1ccc(OCC2CCCO2)cc1 (centres undefined),5%,-33%,7.1µM*,-1%
CC(C)(C)C1CCc2c(sc(NC(=O)c3cccs3)c2C(=O)N2CCCCC2)C1 (centres undefined),-15%,-41%,3.5µM*,0%
O=C(CCl)N1N=C(c2cccs2)CC1c1ccco1 (centres undefined),-19%,-70%,-17%[0.307 µM],-11%[0.307 µM]
CCn1nnc2sc3c(c2c1=O)CCC(C)C3 (centres undefined),20%,13µM*,89%,-8%
CN(c1ccccc1C(=O)O)S(=O)(=O)c1ccc2[nH]c(=O)oc2c1,.,.,14%,-8%
CC(C)(C)NC(=O)N1CCN(c2nc3ccc(Cl)cc3s2)CC1,5%,10µM*,?,0%
Cc1ccc2oc(C(=O)N(Cc3cccc(F)c3)C3CCS(=O)(=O)C3)c(C)c2c1 (centres undefined),.,.,?,5%
O=C(CNC(=O)Cn1ccc2ccccc2c1=O)NCCCN1CCN(c2cccc(Cl)c2)CC1,-1%,-22%,10µM*,11%
CC(C)(C)OC(=O)[C@H](Cc1ccccc1)NC(=O)c1nc[nH]c1C(=O)N[C@@H](Cc1ccccc1)C(=O)OC(C)(C)C,0%,-73%,10µM*,0%
Cc1ccc(S(=O)(=O)N(C)C)cc1NC(=S)NC12CC3CC(CC(C3)C1)C2,2%,-16%,?,-11%
Cc1ccc(OCCCCN2CCC(C)CC2)c(Br)c1,9%,-48%,0%,?
O=C(Nc1ccc2c(c1)OCO2)c1cccc(F)c1,14%,11µM*,3%,-9%
Oc1ccc(Cc2ccccc2)c2cccnc12,26%,-83%,6.3µM*,5%
O=C(Nc1ccccc1F)c1nc(S(=O)(=O)Cc2ccccc2F)ncc1Cl,.,.,11µM*,?
O=C(CN1C(=O)c2ccccc2C1=O)N1CCCCC1,-10%,3%,37%,6%
O=C(NCCc1cccs1)C1CC(c2ccc([N+](=O)[O-])cc2)=NO1 (centres undefined),2%,10µM*,3%,0%
COc1ccccc1NC(=O)Cn1c(=O)n(-c2cccc(Cl)c2)c(=O)c2c1c1cc(C)ccc1n2C,.,.,11%,15%
Cc1cccc(C)c1NC(=O)CNC(=O)C1CC(=O)N(Cc2ccccc2)C1 (centres undefined),6%,-3%,16%,13%
